Results filed as inconclusive are left out. Calls of active or inactive are those of the source. Unless noted, calls come from the whole dose curve; as a rule, active = well fitted curve in the direction sought with a large enough effect; inconclusive = small, poorly fitted or top-dose-only effect, or another doubt; inactive = no such curve, though single readings can be large; an effect the other way counts as inactive or inconclusive.
Experiments:
[1] = High Content Imaging Cell-Based qHTS for Inhibitors of the mTORC1 Signaling Pathway in MEF Cells (AID 2667); conditions: series mostly up to 38.3 µM;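 note: Tsc2-/- p53-/- MEFs stably re-expressing wild-type Tsc2 exposed 24 h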
In short: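 WT MEFs (Tsc2-/-, p53-/- re-expressing Tsc2), in DMEM + 10% FBS, were treated with compound for 24 h at 37 C. Cells were then fixed and stained for phospho-rpS6 Ser235/236 with propidium iodide as cell count. Values are % positive cells, with thresholds set against rapamycin-treated cells.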

[2] = Cytometry Cell-Based qHTS for Inhibitors of the mTORC1 Signaling Pathway in MEF cells (AID 2668); conditions: mTORC1 pathway readout; series mostly up to 38.3 µM;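 note: Tsc2-/- p53-/- mouse embryonic fibroblasts stably re-expressing wild-type Tsc2; percent cells positive for phospho-rpS6 Ser235/236 relative to propidium iodide stain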
In short: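 Tsc2-/-, p53-/- MEFs re-expressing WT Tsc2; cpd 24 hrs, 37 degree Celsius; PFA fix, Alexa-488 p-rpS6 (Ser235/236) Ab 2 hrs RT, PI counterstain; Acumen 488nm scan; p-S6/PI ratio → % positive cells; PI count = viability.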

[3] = Validation screen for small molecules that induce DNA re-replication in MCF 10A normal breast cells (AID 463097); conditions: MCF 10A cells, DNA re-replication phenotype imaging; series mostly up to 46.1 µM; note: nearly all actives have a fitted effect of over 60% in size
In short: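 Image-based qHTS: normal breast cells are incubated with compound for 48 hr, stained with Hoechst, and scanned for total nuclear fluorescence. Compounds raising the fraction of nuclei with elevated DNA content count as re-replication inducers.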

[4] = molecular target: Ubiquitin carboxyl-terminal hydrolase 2 (Homo sapiens) (UniProt O75604); test: qHTS Validation Assay for Inhibitors of Ubiquitin-specific Protease USP2a Using CHOP2 as the Reporter (AID 463106); conditions: USP2a cleavage of CHOP2 reporter, enzymatic; series mostly up to 38.3 µM
In short: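 USP2 core (10 nM final) was preincubated with compound 30 min at RT in pH 8.0 Tris/CaCl2/beta-ME/CHAPS buffer. Ub-CHOP2 and reporter substrate (25 nM final each) were then added, with fluorescence (Ex 485/Em 531) read after 60 min. Data were normalized to NEM full inhibition and fitted to concentration-response curves.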

[5] = molecular target: DNA polymerase III PolC-type (Bacillus subtilis (strain 168)) (UniProt P13267); test: qHTS Validation Assay for the Inhibitors of DNA Replication in Gram-Positive Bacteria (AID 485295); conditions: Gram-positive bacterial DNA replication assay; series mostly up to 57.1 µM;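 note: reconstituted holoenzyme with PolC plus beta clamp SSB and primase; PicoGreen fluorescence of double-stranded DNA made on primed circular M13 template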
DNA polymerase III PolC-type (Bacillus subtilis (strain 168)), sequence (P13267 whole entry, looked up): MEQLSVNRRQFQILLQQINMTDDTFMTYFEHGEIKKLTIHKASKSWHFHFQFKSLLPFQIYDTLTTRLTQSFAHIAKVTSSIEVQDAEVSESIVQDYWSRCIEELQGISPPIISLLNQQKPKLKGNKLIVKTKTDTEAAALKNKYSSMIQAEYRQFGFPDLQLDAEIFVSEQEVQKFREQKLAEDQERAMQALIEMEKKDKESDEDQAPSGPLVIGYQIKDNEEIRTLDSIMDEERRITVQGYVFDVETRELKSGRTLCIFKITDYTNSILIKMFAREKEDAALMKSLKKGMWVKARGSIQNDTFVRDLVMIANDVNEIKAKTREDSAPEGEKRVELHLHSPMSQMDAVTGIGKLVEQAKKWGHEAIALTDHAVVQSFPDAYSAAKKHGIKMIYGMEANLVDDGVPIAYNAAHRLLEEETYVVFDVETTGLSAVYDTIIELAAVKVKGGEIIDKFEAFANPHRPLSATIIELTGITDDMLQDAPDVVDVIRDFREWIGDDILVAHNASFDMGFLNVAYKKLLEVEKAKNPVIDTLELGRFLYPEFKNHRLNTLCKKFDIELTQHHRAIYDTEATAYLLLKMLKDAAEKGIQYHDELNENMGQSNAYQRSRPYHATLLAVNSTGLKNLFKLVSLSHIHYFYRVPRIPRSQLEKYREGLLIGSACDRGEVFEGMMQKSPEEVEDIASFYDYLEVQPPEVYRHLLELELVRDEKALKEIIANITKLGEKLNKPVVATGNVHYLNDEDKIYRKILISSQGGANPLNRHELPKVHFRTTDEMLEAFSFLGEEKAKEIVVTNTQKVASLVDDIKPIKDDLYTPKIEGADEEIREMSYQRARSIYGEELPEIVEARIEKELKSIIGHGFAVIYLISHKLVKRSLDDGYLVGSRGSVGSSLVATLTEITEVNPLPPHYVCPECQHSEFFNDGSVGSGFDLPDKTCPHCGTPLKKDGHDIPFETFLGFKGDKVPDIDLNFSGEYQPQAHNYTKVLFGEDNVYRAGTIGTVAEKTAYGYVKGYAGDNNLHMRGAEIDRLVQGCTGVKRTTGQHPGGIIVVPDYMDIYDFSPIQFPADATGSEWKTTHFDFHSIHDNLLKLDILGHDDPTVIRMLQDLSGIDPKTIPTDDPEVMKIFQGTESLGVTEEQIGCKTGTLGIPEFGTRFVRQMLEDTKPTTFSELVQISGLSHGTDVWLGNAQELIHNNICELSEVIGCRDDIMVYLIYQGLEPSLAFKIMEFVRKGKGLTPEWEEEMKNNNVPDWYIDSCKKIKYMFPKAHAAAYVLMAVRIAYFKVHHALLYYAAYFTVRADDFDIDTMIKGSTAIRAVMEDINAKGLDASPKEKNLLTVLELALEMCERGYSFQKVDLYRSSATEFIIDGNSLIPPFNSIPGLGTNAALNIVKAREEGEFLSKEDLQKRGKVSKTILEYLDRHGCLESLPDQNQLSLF
In short: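 First, compound is mixed with the reconstituted replication complex and held at room temperature. Next, circular single-stranded M13Gori with nucleotides starts synthesis. Finally, PicoGreen in EDTA halts the reaction and stains double-stranded product for fluorescence reading.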

[6] = molecular target: Tumor susceptibility gene 101 protein (Homo sapiens) (UniProt Q99816); test: qHTS Validation Assay for Iinhibitors of HIV-1 Budding by Blocking the Interaction of PTAP/TSG101 (AID 485342; calls by dose curve); conditions: TSG101-PTAP binding, fluorescence polarization, 4-point titration; series mostly up to 115 µM
In short: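 Binding of a FITC-tagged PTAP-motif peptide (50 nM) to the Tsg101 binding domain (10 uM) is monitored by fluorescence polarization. Compounds are pin-delivered before peptide addition, and incubation runs 20 min at room temperature.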

[7] = qHTS Validation Assay to Find Inhibitors of Chronic Active B-Cell Receptor Signaling (AID 485345; active = well fitted curve in the direction sought with a large enough effect in the main read-out, with a control signal flat, not every such curve was filed as active; note: potency is the fitted concentration of half-maximal effect); conditions: ABC-DLBCL cells, chronic BCR signaling reporter, CBG luciferase; series mostly up to 46.1 µM
In short: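 TMD8 ABC-DLBCL cells stably carrying doxycycline-inducible IkappaBalpha–green luciferase fusion plus unfused red luciferase; compounds 46 uM to 3 nM, 4 h at 37C with doxycycline. Corrected green/red luminescence ratio normalized to 10 uM MG-132 and basal cell wells; curves fitted.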

[8] = molecular target: Beta-2 adrenergic receptor (Homo sapiens) (UniProt P07550); test: qHTS validation assay of beta-arrestin-biased ligands of beta2-adrenergic receptor (AID 485366); conditions: cell-based beta-arrestin recruitment to ADRB2, qHTS; series mostly up to 46.1 µM
In short: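 Luminescence from a tTA-responsive luciferase, induced when recombinant beta-arrestin is recruited to recombinant beta2-AR, served as the agonism signal. Cells were exposed to compound for 18 hr at 37 degrees C; titrations spanned up to 46 microM.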

[9] = Quantitative high throughput screen for delayed death inhibitors of the malarial parasite plastid, 96 hour incubation (AID 488745); conditions: Plasmodium falciparum growth; series mostly up to 28.7 µM; note: nearly all actives have a fitted effect of over 70% in size; note: potency is the fitted concentration of half-maximal effect
In short: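 Growth of reporter-bearing P. falciparum in red cells is measured after 96 h with compound, covering two erythrocytic cycles. Luminescence from the integrated luciferase serves as the growth signal.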

[10] = Quantitative high throughput screen for delayed death inhibitors of the malarial parasite plastid, 48 hour incubation (AID 488752); conditions: Plasmodium falciparum growth; series mostly up to 28.7 µM; note: nearly all actives have a fitted effect of over 65% in size; note: potency is the fitted concentration of half-maximal effect
In short: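 One parasite generation (48 h, 37 C, 5% CO2) of luciferase-reporter P. falciparum in erythrocytes is run with test compound; decreased luminescence indicates inhibited growth.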

[11] = molecular target: Thioredoxin reductase 1, cytoplasmic (Rattus norvegicus) (UniProt O89049); test: qHTS Assay for Substrates of Mammalian Selenoprotein Thioredoxin Reductase 1 (TrxR1) (AID 488772); conditions: purified TrxR1, NADPH consumption substrate assay; series mostly up to 57.1 µM;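 note: NADPH fluorescence in the first read after selenite addition and not the 8 min delta; a drop in NADPH fluorescence below the no-compound background marks a TrxR1 substrate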
Thioredoxin reductase 1, cytoplasmic (Rattus norvegicus), sequence (O89049 whole entry, looked up): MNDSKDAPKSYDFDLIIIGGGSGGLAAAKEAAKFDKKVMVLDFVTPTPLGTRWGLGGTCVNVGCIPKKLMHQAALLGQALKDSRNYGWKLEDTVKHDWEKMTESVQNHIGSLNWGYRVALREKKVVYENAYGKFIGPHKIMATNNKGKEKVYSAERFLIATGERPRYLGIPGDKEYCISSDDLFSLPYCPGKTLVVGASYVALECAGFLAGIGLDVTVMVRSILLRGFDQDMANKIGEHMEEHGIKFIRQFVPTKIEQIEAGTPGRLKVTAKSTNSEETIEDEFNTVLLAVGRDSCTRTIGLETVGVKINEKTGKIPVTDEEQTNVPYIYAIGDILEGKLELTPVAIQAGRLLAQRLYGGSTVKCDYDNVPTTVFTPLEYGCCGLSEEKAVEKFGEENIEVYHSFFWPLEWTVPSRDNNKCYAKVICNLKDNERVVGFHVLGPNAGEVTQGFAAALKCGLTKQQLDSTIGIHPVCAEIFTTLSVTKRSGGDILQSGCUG
In short: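 Quantitative HTS in Tris-HCl buffer at pH 7.5 with EDTA and Tween-20, using rat TrxR1, 400 uM NADPH and 400 uM selenite (final). A fall in initial NADPH fluorescence relative to background marked substrate behaviour.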

[12] = molecular target: Thioredoxin reductase 1, cytoplasmic (Rattus norvegicus) (UniProt O89049); test: qHTS Assay for Inhibitors of Mammalian Selenoprotein Thioredoxin Reductase 1 (TrxR1) (AID 488773); conditions: purified TrxR1 enzyme activity; Potency: inhibition; series mostly up to 57.1 µM; note: nearly all actives have a fitted effect of over 40% in size; note: potency is the fitted concentration of half-maximal effect
In short: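 Steps: enzyme (90 nM) plus NADPH (400 uM final), 5 min at ~22 deg C; compound added, 15 min; selenite (400 uM final) added; fluorescence followed for 8 min. Concentration-response curves derived from the normalized delta values.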

[13] = molecular target: Flap endonuclease 1 (Homo sapiens) (UniProt P39748); test: qHTS Validation Assay for the Inhibitors of Human Flap endonuclease 1 (FEN1) (AID 488816); conditions: FEN1 nuclease activity, fluorogenic DNA substrate; series mostly up to 57.1 µM
Flap endonuclease 1 (Homo sapiens), sequence (P39748 whole entry, looked up): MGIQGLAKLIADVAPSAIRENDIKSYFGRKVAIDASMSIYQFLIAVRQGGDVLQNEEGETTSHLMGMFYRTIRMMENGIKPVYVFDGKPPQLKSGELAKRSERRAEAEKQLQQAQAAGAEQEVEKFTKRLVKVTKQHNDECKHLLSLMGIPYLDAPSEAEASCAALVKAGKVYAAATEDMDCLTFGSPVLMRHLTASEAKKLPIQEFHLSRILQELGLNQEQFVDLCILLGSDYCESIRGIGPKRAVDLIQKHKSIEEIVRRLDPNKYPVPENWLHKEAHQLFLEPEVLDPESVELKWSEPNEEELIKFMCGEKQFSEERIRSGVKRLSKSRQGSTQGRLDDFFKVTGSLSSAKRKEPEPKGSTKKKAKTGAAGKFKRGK
In short: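 Human FEN1 (10 nM) preincubated 15 min at room temperature with compounds, then flap DNA substrate added at 50 nM final. Fluorescence read at 0 and 15 min; concentration-response fitted with four-parameter Hill equation.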

[14] = molecular target: M-phase phosphoprotein 8 (Homo sapiens) (UniProt Q99549); test: qHTS Validation Assay for Inhibitors for MPP8 Chromodomain Interactions with Methylated Histone Tails (AID 488949); conditions: AlphaScreen MPP8 binding to H3K9me3 peptide; series mostly up to 57.1 µM;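 note: 50 nM MPP8 with 50 nM peptide preformed then compounds added for 30 min; AlphaScreen signal from MPP8 chromodomain bound to biotinylated H3K9me3 peptide; top concentration of the series differs between compounds; nearly all actives have a fitted effect of over 55% in size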
In short: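 50 nM MPP8 + 50 nM b-H3K9me3 peptide, PBS pH 7.4/0.01% Tween-20, 30 min RT; + cpd 30 min RT; + AlphaScreen donor/Ni-chelate acceptor beads 10 ug/mL final, 30 min dark; luminescence read.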

[15] = molecular target: Chromobox protein homolog 1 (Homo sapiens) (UniProt P83916); test: qHTS Validation Assay for Inhibitors of HP1-beta Chromodomain Interactions with Methylated Histone Tails (AID 488953); conditions: HP1-beta chromodomain / methylated histone peptide binding assay; series mostly up to 114 µM;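 note: loss of AlphaScreen luminescence from HP1-beta binding biotinylated H3K9me3 peptide; nearly all actives have a fitted effect of over 50% in size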
Chromobox protein homolog 1 (Homo sapiens), sequence (P83916 whole entry, looked up): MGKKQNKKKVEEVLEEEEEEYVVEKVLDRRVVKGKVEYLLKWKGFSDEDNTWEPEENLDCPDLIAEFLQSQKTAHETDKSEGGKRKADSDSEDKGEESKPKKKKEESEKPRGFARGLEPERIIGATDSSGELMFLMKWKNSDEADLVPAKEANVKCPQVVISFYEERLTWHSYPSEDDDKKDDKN
In short: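 Measured as loss of AlphaScreen luminescence from streptavidin donor and nickel acceptor beads (10 ug/mL final) bridging HP1-beta and biotin-H3(1-18)K9me3, each 50 nM. Compounds met the preassembled complex for 30 min at RT.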

[16] = molecular target: Methanococcus maripaludis chaperonin (MmCpn) (UniProt Q6LX38); test: High-Throughput Screening for Modulators of Cytosolic Chaperonin Activity: MmCpn Primary Screen (AID 488978); conditions: Purified MmCpn ATPase activity, ADP HTRF detection, 10 min; series mostly up to 76.9 µM;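 note: 50 nM MmCpn enzyme hydrolysing 30 µM ATP at 37 °C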
In short: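 Steps: chaperonin 50 nM final; add compound, 5 min RT; start with ATP, 30 uM final; hold 10 min at 37C; add ADP Transcreener HTRF reagent, 5 min; read ex 320, em 590 and 665 nm.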

[17] = molecular target: Transient receptor potential cation channel subfamily V member 1 (Homo sapiens) (UniProt Q8NER1); test: HTS Assay for Compounds that Act as Enhancers of the Vanilloid Receptor 1 (AID 488979); conditions: TRPV1-expressing cells, enhancer of channel activity, stimulated with capsaicin at EC20; series mostly up to 41.7 µM
Transient receptor potential cation channel subfamily V member 1 (Homo sapiens), sequence (Q8NER1 whole entry, looked up): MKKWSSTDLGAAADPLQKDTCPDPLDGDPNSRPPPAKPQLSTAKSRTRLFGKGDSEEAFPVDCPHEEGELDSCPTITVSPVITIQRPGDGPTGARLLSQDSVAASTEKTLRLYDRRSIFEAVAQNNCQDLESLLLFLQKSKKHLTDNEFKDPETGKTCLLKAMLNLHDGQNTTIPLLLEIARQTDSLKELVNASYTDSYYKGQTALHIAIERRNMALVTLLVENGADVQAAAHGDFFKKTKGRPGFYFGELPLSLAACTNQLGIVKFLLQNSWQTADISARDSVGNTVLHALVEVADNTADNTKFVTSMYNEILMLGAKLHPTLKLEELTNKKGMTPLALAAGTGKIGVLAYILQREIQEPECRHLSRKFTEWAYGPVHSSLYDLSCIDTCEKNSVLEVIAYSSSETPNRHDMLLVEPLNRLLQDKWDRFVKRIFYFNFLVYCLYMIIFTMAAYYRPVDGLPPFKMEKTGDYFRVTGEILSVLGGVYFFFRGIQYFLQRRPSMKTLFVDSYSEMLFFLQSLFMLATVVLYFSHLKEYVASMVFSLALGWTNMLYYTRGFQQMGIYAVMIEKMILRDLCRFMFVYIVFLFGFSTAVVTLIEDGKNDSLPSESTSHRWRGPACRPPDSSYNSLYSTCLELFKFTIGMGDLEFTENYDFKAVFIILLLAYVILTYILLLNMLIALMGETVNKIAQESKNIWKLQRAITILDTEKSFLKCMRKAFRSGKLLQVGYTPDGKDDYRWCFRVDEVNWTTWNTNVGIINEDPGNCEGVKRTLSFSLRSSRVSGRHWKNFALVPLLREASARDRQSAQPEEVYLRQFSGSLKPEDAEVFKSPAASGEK
In short: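 TRPV1 cells loaded with Fluo-8 calcium dye; compound added and Ca2+ signal (ex 480/em 520 nm) followed 3 min, then capsaicin at EC20 added and read 2 more min to detect enhancement.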

[18] = molecular target: Thyrotropin receptor (Homo sapiens) (UniProt P16473); test: qHTS Assay for Antagonists of the Thyroid Stimulating Hormone Receptor (AID 488980); conditions: TSHR-expressing cells, cAMP antagonist read-out; series mostly up to 57.5 µM
Thyrotropin receptor (Homo sapiens), sequence (P16473 whole entry, looked up): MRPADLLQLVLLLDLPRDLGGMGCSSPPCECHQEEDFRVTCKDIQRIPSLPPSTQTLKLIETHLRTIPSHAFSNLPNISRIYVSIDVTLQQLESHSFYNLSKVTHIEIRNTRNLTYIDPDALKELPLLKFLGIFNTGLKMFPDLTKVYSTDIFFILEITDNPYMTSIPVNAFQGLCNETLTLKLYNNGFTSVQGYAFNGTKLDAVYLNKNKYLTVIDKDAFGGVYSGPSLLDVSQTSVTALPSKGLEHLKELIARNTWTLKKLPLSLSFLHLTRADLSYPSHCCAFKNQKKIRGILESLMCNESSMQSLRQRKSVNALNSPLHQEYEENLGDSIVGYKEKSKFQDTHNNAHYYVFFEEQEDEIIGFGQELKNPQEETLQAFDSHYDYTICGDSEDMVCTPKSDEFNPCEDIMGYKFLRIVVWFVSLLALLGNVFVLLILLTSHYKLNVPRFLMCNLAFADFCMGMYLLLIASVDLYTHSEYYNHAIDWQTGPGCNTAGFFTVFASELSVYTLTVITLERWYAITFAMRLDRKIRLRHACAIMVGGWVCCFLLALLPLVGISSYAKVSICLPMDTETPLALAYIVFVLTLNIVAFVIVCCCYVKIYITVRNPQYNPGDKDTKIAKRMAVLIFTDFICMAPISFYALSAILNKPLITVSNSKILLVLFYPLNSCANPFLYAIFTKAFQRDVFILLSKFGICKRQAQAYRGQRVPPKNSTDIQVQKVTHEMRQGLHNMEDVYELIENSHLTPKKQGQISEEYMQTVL
In short: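 Readout is cAMP by HTRF competition between cellular cAMP and cAMP-d2 for a cryptate-labelled antibody. Antagonism was assessed in TSHR-transfected HEK293 cells stimulated with 4 nM TSH (EC80, final) in the presence of RO 20-1724.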

[19] = molecular target: D(1A) dopamine receptor (Homo sapiens) (UniProt P21728); test: HTS Assay for Allosteric Agonists of the Human D1 Dopamine Receptor: Primary Screen for Agonists (AID 488981); conditions: Inducible HEK293 T-REx D1 cells, calcium-flux fluorescence, 180 s kinetic; series mostly up to 41.8 µM
D(1A) dopamine receptor (Homo sapiens), sequence (P21728 whole entry, looked up): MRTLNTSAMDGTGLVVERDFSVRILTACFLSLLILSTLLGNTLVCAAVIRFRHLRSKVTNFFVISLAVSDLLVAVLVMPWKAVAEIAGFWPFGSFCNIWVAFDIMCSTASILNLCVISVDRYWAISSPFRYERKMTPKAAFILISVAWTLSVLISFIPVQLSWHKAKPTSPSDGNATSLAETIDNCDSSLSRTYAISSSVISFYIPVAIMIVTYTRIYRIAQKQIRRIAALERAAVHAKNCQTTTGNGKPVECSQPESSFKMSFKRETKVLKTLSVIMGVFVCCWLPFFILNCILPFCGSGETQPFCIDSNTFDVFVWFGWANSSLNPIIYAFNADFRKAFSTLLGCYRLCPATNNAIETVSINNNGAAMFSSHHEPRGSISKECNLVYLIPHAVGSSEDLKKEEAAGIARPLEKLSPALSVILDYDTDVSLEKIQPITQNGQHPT
In short: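 Tetracycline-induced HEK293 Trex D1 cells with forced coupling to calcium, loaded with no-wash calcium dye; kinetic fluorescence read 180 s after compound addition for agonism, then a further 180 s after an EC20 dopamine challenge for potentiation.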

[20] = molecular target: ATP-dependent 6-phosphofructokinase (Trypanosoma brucei brucei) (UniProt O15648); test: qHTS Validation Assay to Find Inhibitors of T. brucei phosphofructokinase (AID 485368); conditions: T. brucei PFK enzyme assay, qHTS 7-point titration; series mostly up to 57.5 µM
ATP-dependent 6-phosphofructokinase (Trypanosoma brucei brucei), sequence (O15648 whole entry, looked up): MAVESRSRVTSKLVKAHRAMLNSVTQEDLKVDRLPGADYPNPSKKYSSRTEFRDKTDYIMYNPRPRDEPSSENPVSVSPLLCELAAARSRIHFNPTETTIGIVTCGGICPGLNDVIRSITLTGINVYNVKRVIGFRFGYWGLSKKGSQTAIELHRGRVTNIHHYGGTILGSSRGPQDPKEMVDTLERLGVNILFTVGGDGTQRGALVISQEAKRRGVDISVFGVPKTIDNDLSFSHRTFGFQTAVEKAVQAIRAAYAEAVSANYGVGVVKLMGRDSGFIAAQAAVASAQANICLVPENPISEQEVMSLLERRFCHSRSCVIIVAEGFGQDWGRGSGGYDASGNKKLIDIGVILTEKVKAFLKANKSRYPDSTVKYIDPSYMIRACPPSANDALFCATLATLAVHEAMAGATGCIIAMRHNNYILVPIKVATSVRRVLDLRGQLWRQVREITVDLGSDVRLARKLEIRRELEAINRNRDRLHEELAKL
In short: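 Activity was normalized between 1x (1.25 nM) PFK wells as no inhibition and enzyme-free wells as full inhibition, from luminescence after ADP-Glo detection of ADP made from 0.5 mM F6P and 0.1 mM ATP over 45 min.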

Measured: Potency

O=C(O)CCCCCCCC(=O)O
not listed: [20]
inactive: all other assays above

CC(=O)OC(C)C[N+](C)(C)C (configuration not stated)
not listed: [20]
inactive: all other assays above

CSc1ccc(C(=O)c2[nH]c(=O)[nH]c2C)cc1
not listed: [20]
inactive: all other assays above

CN(C)C/C=C(/c1ccc(Br)cc1)c1cccnc1
active: [10] 13.1 µM
not listed: [9] | [15] | [17]
inactive: all other assays above

CC[N+](C)(C)c1cccc(O)c1
not listed: [9] | [12] | [13] | [14] | [16]
inactive: all other assays above

CC(C)[N+](C)(CCOC(=O)C1c2ccccc2Oc2ccccc21)C(C)C
active: [9] 3.29 µM | [10] 4.65 µM
not listed: [20]
inactive: all other assays above

COCCOC(=O)C1=C(C)NC(C)=C(C(=O)OC(C)C)C1c1cccc([N+](=O)[O-])c1 (configuration not stated)
active: [7] 9.2 µM
not listed: [9] | [10] | [11] | [15]
inactive: all other assays above

CCCCNC(=O)NS(=O)(=O)c1ccc(C)cc1
not listed: [18] | [20]
inactive: all other assays above

CO[C@@]1(NC(=O)CSCC#N)C(=O)N2C(C(=O)O)=C(CSc3nnnn3C)CS[C@@H]21
active: [12] 21.2 µM
not listed: [14] | [15] | [16] | [18]
inactive: all other assays above

COC(=O)[C@@H](N)Cc1ccc(O)c(O)c1
not listed: [11] | [12] | [16]
inactive: all other assays above

CCN(CC)CCNC(=O)c1cc(S(C)(=O)=O)ccc1OC
not listed: [16] | [20]
inactive: all other assays above

CCN1CCC[C@H]1CNC(=O)c1c(O)c(Cl)cc(Cl)c1OC
not listed: [20]
inactive: all other assays above

CNC1(C)C2CCC(C2)C1(C)C (configuration not stated)
not listed: [16] | [20]
inactive: all other assays above

CCn1ccnc1CC1COc2ccccc2O1 (configuration not stated)
not listed: [16] | [20]
inactive: all other assays above

C[N+](C)(C)CCOC(=O)CCC(=O)OCC[N+](C)(C)C
not listed: [20]
inactive: all other assays above

Source: PubChem BioAssay (NCATS)
